# Measurements: the supplement of paper PMC9135407
# “And” between values parts separate entries of the source, which are not always exact repeats. Identical values can stand only once. Counter-ions that a name gives are not always drawn. In all, about 5,800 compounds went through this assay and about 620 (11%) showed activity. This is one part of a sample in which actives are shown more often than they occur. Unmarked numbers belong to inactive results.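 The calls were made as follows: active = score above a cut-off or among the top three wells of a plate; in these data no inactive exceeds 0.85.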
# Tested on: primary human hepatic stellate cells (donor 1)
# Test: scaled lipid accumulation score (0 = DMSO-like, 1 = nortriptyline-like); higher = stronger HSC inactivation (lipid re-accumulation), active = hit call of the paper
# Settings: 48 h
# [1] = library stock concentration: 1 mM
# [2] = library stock concentration: 3.33 mM
# [3] = library stock concentration: 10 mM
# [4] = library stock concentration: 80 uM
# [5] = library stock concentration: 400 uM
# [6] = library stock concentration: 2 mM
smiles,measurement,setting,value
"CCCCC/C=C\C/C=C\C/C=C\CCCC/C=C\CCC(=O)O [cis-4,10,13,16-Docosatetraenoic Acid]",scaled lipid accumulation score,[1],≤ 0
CCCCC[C@H](O)/C=C/[C@H]1[C@H](O)CC(=O)[C@@H]1C/C=C\CCCC(=O)OC [Prostaglandin E2 methyl ester],scaled lipid accumulation score,[1],≤ 0
C[C@@H](NCCCc1cccc(C(F)(F)F)c1)c1cccc2ccccc12 [Cinacalcet HCl],scaled lipid accumulation score,[2],0.207
same,scaled lipid accumulation score,[3],0.351
O=C1CC(=O)c2c(Cl)c(Cl)c(Cl)c(Cl)c21,scaled lipid accumulation score,[2],≤ -0.009
same,scaled lipid accumulation score,[3],0.011
CC(C)n1cnc2c(NCCc3ccc(O)cc3)nc(-c3csc4ccccc34)nc21 [StemRegenin 1 (SR1)] [listing 1 of 2 here],scaled lipid accumulation score,[2],≤ 0
CC(C)n1cnc2c(NCc3ccccc3)nc(NCCO)nc21 [N9-Isopropylolomoucine],scaled lipid accumulation score,library stock concentration: 15.3 mM,≤ -0.012
CC(C)n1cnc2c(NCCc3ccc(O)cc3)nc(-c3csc4ccccc34)nc21 [StemRegenin 1 (SR1)] [listing 2 of 2 here],scaled lipid accumulation score,[3],0.919 (active)
CC\C=C/C=C/C=C/C=C\CCCCCCCC(=O)O [cis-Parinaric Acid],scaled lipid accumulation score,[1],0.028
CC(C)Oc1ccc(C(=O)c2ccc(NC3=NCCN3)cc2)cc1,scaled lipid accumulation score,[1],0.073
CC(=O)Nc1nc2c(Oc3cc(-c4ccc(C(F)(F)F)cc4)ncn3)cccc2s1,scaled lipid accumulation score,[2],≤ -0.009
same,scaled lipid accumulation score,[3],0.221
CCN(CC)CC1CCN(c2ncc3ncnc(Nc4ccc(F)c(Cl)c4)c3n2)CC1.Cl.Cl [BIBU 1361 dihydrochloride],scaled lipid accumulation score,[3],1.06 (active)
COc1ccc(F)c(F)c1C(=O)c1cnc(NC2CCN(S(C)(=O)=O)CC2)nc1N,scaled lipid accumulation score,[2],0.082
same,scaled lipid accumulation score,[3],0.057
CN1CCC(Nc2ncc3ncnc(Nc4ccc(F)c(Cl)c4)c3n2)CC1.Cl.Cl [BIBX 1382 dihydrochloride],scaled lipid accumulation score,[3],1.61 (active)
COc1ccc(CC(=O)NC(/N=C(\NC#N)Nc2cccc3ncccc23)C(C)(C)C)cc1OC (stereo not given),scaled lipid accumulation score,[3],0.014
O=C(O[C@@H]1Cc2c(O)cc(O)cc2O[C@@H]1c1cc(O)c(O)c(O)c1)c1cc(O)c(O)c(O)c1 [Epigallocatechin gallate],scaled lipid accumulation score,[4],≤ 0
same,scaled lipid accumulation score,[5],≤ 0
same,scaled lipid accumulation score,[6],≤ 0
same,scaled lipid accumulation score,[3],≤ 0
O=C(O[C@@H]1Cc2c(O)cc(O)cc2O[C@@H]1c1cc(O)c(O)c(O)c1)c1cc(O)c(O)c(O)c1 [(-)-Epigallocatechin Gallate],scaled lipid accumulation score,[1],≤ 0
Oc1nc(-c2ccc(C(F)(F)F)cc2)nc2c1CSCC2,scaled lipid accumulation score,[1],≤ 0
same,scaled lipid accumulation score,[2],≤ 0
same,scaled lipid accumulation score,[3],≤ 0 and 0.004
c1ccc(Cn2c(-c3ccc(OCC(C4CCNCC4)n4c(-c5ccccc5)nc5ccccc54)cc3)nc3ccccc32)cc1 (stereo not given) [Deltarasin],scaled lipid accumulation score,[2],0.766
same,scaled lipid accumulation score,[3],0.104
O=c1[nH]c(=S)[nH]c(-c2ccccc2)c1Cc1c(O)ccc2ccccc12 [Cambinol],scaled lipid accumulation score,[3],0.124
Cc1nc(Nc2n[nH]c3c2CN(C(=O)N[C@H](CN(C)C)c2ccccc2)C3(C)C)c2sccc2n1 [listing 1 of 2 here],scaled lipid accumulation score,[4],≤ -0.016
same,scaled lipid accumulation score,[5],0.092
same,scaled lipid accumulation score,[6],0.522
same,scaled lipid accumulation score,[2],≤ -0.009
same,scaled lipid accumulation score,[3],0.594
CC(C)CC(=O)Nc1n[nH]c2c1CN(C(=O)C1CCN(C)CC1)C2(C)C,scaled lipid accumulation score,[4],≤ 0
same,scaled lipid accumulation score,[5],0.21
same,scaled lipid accumulation score,[6],0.029
same,scaled lipid accumulation score,[2],0.199
same,scaled lipid accumulation score,[3],≤ 0 and 0.015
Cc1nc(Nc2n[nH]c3c2CN(C(=O)N[C@H](CN(C)C)c2ccccc2)C3(C)C)c2sccc2n1 [listing 2 of 2 here],scaled lipid accumulation score,[3],0.887 (active)
Cc1nn(C)c(COc2ccc(N3CCN(S(=O)(=O)N(C)C)CC3)cc2)c1-c1cccc2c(CCCOc3cccc4ccccc34)c(C(=O)O)n(CCN3CCOCC3)c12,scaled lipid accumulation score,[4],≤ -0.001
same,scaled lipid accumulation score,[5],≤ -0.001
same,scaled lipid accumulation score,[6],≤ -0.001
same,scaled lipid accumulation score,[3],≤ -0.001
CCCCCCCCCCCCCCCCCCN(CCCCCCCCCCCCCCCCCC)CCCN(CCO)CCO [Avridine],scaled lipid accumulation score,[3],≤ 0
N[C@@H](Cn1ccc(=O)c(O)c1)C(=O)O [L-Mimosine from Koa hoale seeds],scaled lipid accumulation score,[3],≤ 0
O=C(c1ccc(OCCN2CCCCC2)cc1)c1c(-c2ccc(O)cc2)sc2cc(O)ccc12,scaled lipid accumulation score,[3],0.798
c1cc(OCCN2CCCCC2)cc(-c2n[nH]c3ccc(-c4ncn[nH]4)cc23)c1,scaled lipid accumulation score,[3],1.72 (active)
O=C(OCCN1CCCCC1)c1c[nH]c2ccccc12,scaled lipid accumulation score,[3],0.289
O=C(c1ccc(OCCN2CCCCC2)cc1)c1c(-c2ccc(O)cc2)sc2cc(O)ccc12 [Raloxifene HCl],scaled lipid accumulation score,[2],≤ 0
same,scaled lipid accumulation score,[3],0.575
O=C(c1ccc(OCCN2CCCCC2)cc1)c1c(-c2ccc(O)cc2)sc2cc(O)ccc12 [Raloxifene hydrochloride],scaled lipid accumulation score,,0.032
same,scaled lipid accumulation score,[3],0.661 and 0.376
c1cc(OCCN2CCCCC2)cc(-c2n[nH]c3ccc(-c4nnc[nH]4)cc23)c1,scaled lipid accumulation score,[4],≤ -0.016
same,scaled lipid accumulation score,[5],≤ -0.016 and ≤ -0.005
same,scaled lipid accumulation score,[6],≤ -0.016 and 0.022
Cl.c1cc(OCCN2CCCCC2)cc(-c2n[nH]c3ccc(-c4nc[nH]n4)cc23)c1,scaled lipid accumulation score,[3],1.28 (active)
c1ccc(-c2nn3c(c2-c2ccnc4cc(OCCN5CCOCC5)ccc24)CCC3)nc1,scaled lipid accumulation score,[4],≤ -0.001
same,scaled lipid accumulation score,[5],≤ -0.001
same,scaled lipid accumulation score,[6],≤ -0.001
same,scaled lipid accumulation score,[3],≤ -0.001
CCCCC[C@H](O)/C=C/C1=C(C/C=C\CCCC(=O)O)C(=O)CC1 [Prostaglandin B2],scaled lipid accumulation score,[1],≤ 0 and ≤ -0.021
CC(=N)NCCCC[C@H](N)C(=O)O [L-NIL hydrochloride],scaled lipid accumulation score,[3],0.025
CCCCCCCCCCCC(=O)c1nc2ncccc2o1,scaled lipid accumulation score,[1],≤ 0
CCCCC/C=C\C/C=C\CCCCCCCC(=O)NCC(=O)O [N-linoleoylglycine],scaled lipid accumulation score,[1],≤ -0.021
